The list is not random: actives were taken first. Their share in the collection is about 1.1%.
BRCA1 expr act: qHTS Assay to Identify Small Molecule Activators of BRCA1 Expression; 1.1% of 380,000 active; MCF7-BRCA1-FFLuc reporter, luminescence, 48 h; response scale: scaled: vehicle 0%, 10 µM genistein 100%; Potency, µM (doses to about 46.1 µM), inactives show at the top dose activation, most hits filed as activators; note: potency is the fitted concentration of half-maximal effect; nearly all actives have a fitted effect of over 80% in size
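MCF7-BRCA1-FFLuc, 2000 cells/well; 2 h attach, 37 °C/5% CO2; compound 48 h; luciferase substrate 15 min; luminescence end-point. Norm. to genistein 10 microM max activation and DMSO; concentration-response curves fitted.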
Anesthetic bind: qHTS Assay for Identification of Novel General Anesthetics. Ferritin light chain (Equus caballus), P02791. apoferritin/1-aminoanthracene competitive binding, fluorescence. Potency, µM (series often up to 77.5 µM), for inactives: at the top dose activity change, negative = displacement, actives largely listed as inhibitors. 0.074% of 350,000 active. AID 485281, 2010; note: potency is the fitted concentration of half-maximal effect; % is set by controls: 0 for no effect and ±100 for the full control effect; nearly all actives have a fitted effect of over 20% in size
Target sequence (P02791 2-175 limits assumed): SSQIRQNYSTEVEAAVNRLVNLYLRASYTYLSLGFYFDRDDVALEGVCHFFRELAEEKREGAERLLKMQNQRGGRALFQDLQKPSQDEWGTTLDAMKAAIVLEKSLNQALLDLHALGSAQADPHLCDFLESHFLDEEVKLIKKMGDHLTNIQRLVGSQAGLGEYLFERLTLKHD
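Read-out: endpoint 1-AMA fluorescence, excitation 380 nm and emission 535 nm, after compounds sit 10 min at room temperature with 10 uM horse-spleen apoferritin in 50% saturated 1-AMA/PBS. Values come from four-parameter Hill fits.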
p53 reactivator: qHTS assay for re-activators of p53 using a Luc reporter | H1299 p53-A138V BP100-luciferase reporter, luminescence, 24 h | Potency, µM (top dose mostly 92.2 µM), inactives show at the top dose activity change, positive = activation, usual class: activators | 0.063% of 320,000 active; note: potency is the fitted concentration of half-maximal effect; % of control where 0% means no effect; nearly all actives have a fitted effect of over 45% in size
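H1299 (p53-null), stable ts p53-A138V + BP100-Luc; 1000 cells/well, Opti-MEM/10% FBS; cpd 4 pt, 1:5; 24 h, 37 deg C, 5% CO2; detection reagent 10 min RT; luminescence.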
miR-21 reporter: qHTS Assay for Modulators of miRNAs and/orActivators of miR-21 | HeLa miR-21 FLuc reporter, luciferase, 48 h | Potency, µM (highest dose often 38.3 µM), without a hit: at the top dose activity change, positive = activation, usual class: activators | 340,000 tested, under 10 active | AID 2288, 2010;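 note: % of control where 0% means no effect; miR-21 action dims this reporter so a rising signal means less miR-21 action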
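Using DMEM plus 10% FBS, HeLa miR-21-FLuc cells are incubated with test compounds (final up to about 40uM) for 48 hours; firefly luciferase signal is then imaged following reagent-mediated lysis.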
Starred values were filed as active, the others as inactive; [ ] = dose if it differs, or a comment. Calls come from the whole dose curve; as a rule, active = well fitted curve in the direction sought with a large enough effect; inconclusive = small, poorly fitted or top-dose-only effect, or another doubt; inactive = no such curve, though single readings can be large; an effect the other way counts as inactive or inconclusive.

Results for CCCSc1nc2sc3c(c2c(=O)n1-c1ccccc1)CCC(C)C3 (stereo unspecified) ?
Anesthetic bind: -0.6%; miR-21 reporter: -1.2%

Results for Cc1ccc(Nc2nc(COC(=O)C3CC3)cs2)cc1 ?
BRCA1 expr act: 10µM*; Anesthetic bind: inconclusive; p53 reactivator: 0.7%; miR-21 reporter: -40.3%

How did COc1ccccc1NC(=O)c1nc(S(=O)(=O)Cc2ccccc2)ncc1Cl do in these assays?
BRCA1 expr act: -100.7%; Anesthetic bind: -12.6%; p53 reactivator: -3.7%; miR-21 reporter: inconclusive

Results for CCCOc1cccc(C(=O)Nc2ccc(-c3nc4ccccc4o3)cc2)c1 ?
Anesthetic bind: -3.0%; miR-21 reporter: -15.4%

How did N#Cc1c(N2CCSCC2)nsc1-c1ccccc1Cl do in these assays?
BRCA1 expr act: 11.2µM*; Anesthetic bind: -12.4%; p53 reactivator: inconclusive; miR-21 reporter: -20.4%

Results for O=C(c1ccc(CSc2ccc(Cl)cc2)cc1)N1CCCC1 ?
BRCA1 expr act: 10µM*; Anesthetic bind: inconclusive; p53 reactivator: 2.2%; miR-21 reporter: -34.1%

Results for CC(C)c1ccccc1OCC(=O)Nc1ccccc1C(=O)N1CCOCC1 ?
BRCA1 expr act: -13.7%; Anesthetic bind: -7.7%; p53 reactivator: -1.5%; miR-21 reporter: 12.1%

Results for Cc1ccc2c(=O)c(C(=O)c3ccccc3)cn(CC(=O)Nc3ccc(C)c(Cl)c3)c2n1 ?
Anesthetic bind: 4.4%; miR-21 reporter: -5.1%

How did Cc1ccc(OC(=O)CSc2nnc(-c3cccs3)o2)cc1C do in these assays?
Anesthetic bind: -8.4%; miR-21 reporter: 7.2%

How did Cn1c(SCC(=O)c2ccccc2)nnc1-c1ccccn1 do in these assays?
BRCA1 expr act: 11.2µM*; Anesthetic bind: -6.6%; p53 reactivator: 9.6%; miR-21 reporter: -47.8%

How did COc1ccc(C(=O)O/N=C(\N)c2ccncc2)cc1OC do in these assays?
BRCA1 expr act: 31.8%; Anesthetic bind: -7.1%; p53 reactivator: inconclusive; miR-21 reporter: -47.7%

What do the screens show for `COc1c2ccoc2nc2c(OC)c(OC[C@H](O)C(C)(C)O)ccc12`?
Anesthetic bind: 1.6%[29.3 µM]

How did Cc1cccc(NC(=O)c2ccc(OC3CSC3)cc2)c1 do in these assays?
BRCA1 expr act: 11.2µM*; Anesthetic bind: -18.9%; p53 reactivator: inconclusive; miR-21 reporter: -67.1%

What do the screens show for `O/N=C(\c1ccc(Cl)cc1Cl)c1ncc(C(F)(F)F)cc1Cl`?
BRCA1 expr act: -45.6%; Anesthetic bind: 17.8µM*; p53 reactivator: 2.2%; miR-21 reporter: 24.2%

How did Nc1c(-c2ccc3c(c2)OCCO3)oc2ccccc2c1=O do in these assays?
BRCA1 expr act: 2.51µM*; Anesthetic bind: -4.4%; p53 reactivator: inconclusive; miR-21 reporter: -67.0%

Results for N/C(=N\OC(=O)c1ccc2c(c1)OCO2)c1ccc(Cl)cc1 ?
BRCA1 expr act: 8.91µM*; Anesthetic bind: -4.0%; p53 reactivator: inconclusive; miR-21 reporter: -44.8%

How did Cc1ccc(C(C)C)c(OCC(=O)Nc2ccc(C(=O)OC3CCCCC3)cc2)c1 do in these assays?
Anesthetic bind: -16.2%; miR-21 reporter: -8.1%

What do the screens show for `CCOc1ccccc1CNC(=O)c1cnc2sc(N3CCCCCC3)nn2c1=O`?
Anesthetic bind: 8.0%; miR-21 reporter: 0.0%

Results for O=C(c1ccc(F)cc1)N1CCC(c2ccccc2)C1 (stereo unspecified) ?
BRCA1 expr act: 6.31µM*; Anesthetic bind: -0.5%; p53 reactivator: 15.5%; miR-21 reporter: -66.8%

Results for O=[N+]([O-])c1ccc(CNc2ccc(Cl)cc2)s1 ?
BRCA1 expr act: -27.2%; Anesthetic bind: 14.1µM*; miR-21 reporter: 8.0%

What do the screens show for `CNC(=S)N/N=C(\C)c1ccc(N2CCOCC2)cc1`?
BRCA1 expr act: 8.91µM*; Anesthetic bind: -10.9%; p53 reactivator: inconclusive; miR-21 reporter: 21.4%

Results for CSc1ccc(/C=N/n2c(C)cc(C)cc2=O)cc1 ?
BRCA1 expr act: 10µM*; Anesthetic bind: -18.4%; p53 reactivator: 29.5%; miR-21 reporter: -49.1%

What do the screens show for `Nc1cccc(C(=O)OCC(=O)c2ccccc2)c1`?
BRCA1 expr act: 7.94µM*; Anesthetic bind: -14.5%; p53 reactivator: inconclusive; miR-21 reporter: -73.9%

How did O=C(O)c1ccccc1OCc1nc2ccccc2s1 do in these assays?
BRCA1 expr act: 18.6%; Anesthetic bind: -20.6%; p53 reactivator: inconclusive; miR-21 reporter: -72.9%

What do the screens show for `Cc1cc(C)n(CCN(C)C(=O)CCc2nnc(CCC3CCCCC3)o2)n1`?
BRCA1 expr act: 11.2µM*; Anesthetic bind: -16.9%; p53 reactivator: 14.2%; miR-21 reporter: -51.5%

Results for O=C(Cc1ccc(Cl)cc1)Nc1ccc(Cl)cn1 ?
BRCA1 expr act: inconclusive; Anesthetic bind: -8.9%; miR-21 reporter: -27.6%

What do the screens show for `COc1ccc(OC)c(NC(=O)c2nc(S(=O)(=O)Cc3ccc(F)cc3)ncc2Cl)c1`?
Anesthetic bind: inconclusive; miR-21 reporter: 11.7µM*

What do the screens show for `N#CCCN(Cc1cccnc1)CN1C(=O)c2ccccc2C1=O`?
BRCA1 expr act: 16.2%

What do the screens show for `Cc1ccc(Cl)cc1N1CCN(C(=O)c2c(C)oc3ncnc(N4CCCCC4)c23)CC1`?
BRCA1 expr act: -51.9%; Anesthetic bind: 1.1%; miR-21 reporter: 19.6%

What do the screens show for `N=C1C=CC(=C(c2ccc(N)cc2)c2ccc(N)cc2)C=C1`?
BRCA1 expr act: -80.0%

How did CCN1CCC(N(Cc2ccc(F)cc2)C(=O)Nc2cccc(C(F)(F)F)c2)CC1 do in these assays?
Anesthetic bind: -13.0%; miR-21 reporter: inconclusive

What do the screens show for `CCOC(=O)c1c(C)oc2nc(C)nc(NCC3CCN(Cc4ccc(C)cc4)CC3)c12`?
Anesthetic bind: 8.0%; miR-21 reporter: 3.5%

What do the screens show for `COc1ccccc1NC(C)C(=O)c1c[nH]c2ccccc12` (stereo unspecified)?
BRCA1 expr act: 12.6µM*

How did CC1CCN(C(=O)/C=C/c2ccc(C(C)(C)C)cc2)CC1 do in these assays?
BRCA1 expr act: 51.8%; Anesthetic bind: -8.2%; p53 reactivator: inconclusive; miR-21 reporter: -58.0%

What do the screens show for `NC(=NCc1ccco1)NC(=O)c1ccc(Cl)cc1`?
BRCA1 expr act: 11.2µM*; Anesthetic bind: -4.5%; p53 reactivator: 29.5%; miR-21 reporter: -43.5%

Results for N/C(=N\OC(=O)COc1ccc(Cl)cc1Cl)c1ccncc1 ?
BRCA1 expr act: 1.12µM*; Anesthetic bind: inconclusive; p53 reactivator: 2.7%; miR-21 reporter: -61.4%
